# Results as given in PubChem BioAssay (EPA / NIEHS).
# Several values for one entry are separate records, joined by “and”; a condition that tells them apart may be missing. Equal entries are not always repeated. Records with an inconclusive call do not appear. A structure can be active in one record and inactive in another. Activity calls are given as the source filed them. Rule for the calls, unless noted: active = hit-call score of the fitted dose curve at least 0.9, where 1 is the maximum; inactive = score below 0.9.
# Tests used:
# [1] = CCTE_Deisenroth_AIME_384WELL_CTox_Active: Cytotoxicity Assessment (CTOX) in CCTE's 384-well Estrogen Receptor Transactivation Assay with AIME metabolic competence (metabolism positive), Deisenroth Lab (AID 2284037; active = hit-call score of the fitted dose curve at least 0.9, where 1 is the maximum;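 note: chemicals first conditioned 2 h by alginate-bound induced rat liver S9 before cells; activity means signal loss indicating cell death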)
# Outline: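 Cytotoxicity in VM7Luc4E2 breast cells, 24 hour, measured as protease-substrate fluorescence loss, after 2-hour metabolic conditioning with induced rat hepatic S9 in alginate microspheres. Concentrations 0.002 - 200 uM, 10 points, bidirectional fitting.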
# [2] = CCTE_Deisenroth_AIME_384WELL_CTox_Inactive: Cytotoxicity Assessment (CTOX) in CCTE's 384-well Estrogen Receptor Transactivation Assay without AIME metabolic competence (metabolism negative), Deisenroth Lab (AID 2284039; active = hit-call score of the fitted dose curve at least 0.9, where 1 is the maximum;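 note: cell viability via live-cell protease substrate cleaved to fluorescent probe; cells exposed 24 h to medium preincubated 2 h with alginate-water beads without S9; loss of fluorescence signal means loss of viability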)
# Outline: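 Fluorescent protease-substrate viability readout after 24 h exposure of VM7Luc4E2 cells to conditioned medium. Chemicals (0.002–200 uM) first sat 2 h over alginate-water beads, no S9. Data fitted bidirectionally, loss of signal meaning viability loss.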
# [3] = CCTE_Shafer_MEA_dev_active_electrodes_number: CCTE's Neural Network Formation Assay for Number of Active Electrodes, Shafer Lab (AID 2284040; active = hit-call score of the fitted dose curve at least 0.9, where 1 is the maximum;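 for AC50: potency for loss of active electrodes versus DMSO so lower counts are hits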)
# Outline: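 Developing rat cortical networks on MEAs, exposed DIV 0–12. Value is the AUC of active-electrode counts (≥5 spikes/min) from days 5, 7, 9, 12, relative to DMSO.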
# [4] = CCTE_Shafer_MEA_dev_burst_rate: CCTE's Neural Network Formation Assay for Burst Rate, Shafer Lab (AID 2284042);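 for AC50: potency for loss of burst rate below DMSO control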
# Outline: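 Exposure ran continuously over 12 days of network development in rat cortical cultures, with compound refreshed during full media changes on DIV 5 and 9. Single-electrode bursts per recording time, well-mean over active electrodes, trapezoidal AUC across days 5–12, fitted downward relative to DMSO.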
# [5] = CCTE_Shafer_MEA_dev_bursting_electrodes_number: CCTE's Neural Network Formation Assay for Number of Bursting Electrodes, Shafer Lab (AID 2284043; active = hit-call score of the fitted dose curve at least 0.9, where 1 is the maximum;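 note: potency is for loss of bursting electrodes relative to DMSO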)
# Outline: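 Number of electrodes reaching ≥1 burst every 2 min was recorded at DIV 5, 7, 9 and 12 and collapsed as trapezoidal area under the curve. Cultures were rat cortical neurons on MEA plates, dosed continuously from plating with medium and treatment refreshed on DIV 5 and 9.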
# [6] = CCTE_Shafer_MEA_dev_per_burst_interspike_interval: CCTE's Neural Network Formation Assay for Burst Interspike Interval, Shafer Lab (AID 2284044);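 note: mean spike spacing inside bursts as AUC over recordings on days 5 7 9 12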;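 for AC50: potency for a decrease of within-burst interspike interval below DMSO level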
# Outline: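 Neurons from rat cortex plated onto PEI-coated MEA wells with laminin […] at 1.5 x 10^5 cells/well, then treated from day 0. Media and compound fully replaced on DIV 5 and 9. Extracellular spontaneous firing recorded four times; interspike interval per burst summarised as AUC.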
# [7] = CCTE_Shafer_MEA_dev_interburst_interval_mean: CCTE's Neural Network Formation Assay for Mean Interburst Interval, Shafer Lab (AID 2284046);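 note: well-mean interburst interval of bursting electrodes as AUC over four recording days; curve fitted for decrease in interburst interval relative to DMSO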
# Outline: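 Primary rat cortical neurons on PEI-coated 48-well MEA plates (laminin added with cells at plating) (16 electrodes/well), exposed from plating day 0 with renewal at DIV 5 and 9. Mean inter-burst interval averaged over bursting electrodes, AUC across days 5, 7, 9, 12; DMSO baseline.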
# [8] = CCTE_Shafer_MEA_dev_inter_network_spike_interval_mean: CCTE's Neural Network Formation Assay for Mean Inter-network Spike Interval, Shafer Lab (AID 2284047)
# Outline: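 Mean time between consecutive network-spike peaks, recorded extracellularly (adaptive spike detection) on DIV 5, 7, 9 and 12, summarized as trapezoidal AUC. Rat cortical cultures on MEAs dosed continuously days 0–12, re-dosed at feeds; loss-of-signal fit relative to DMSO.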
# [9] = CCTE_Shafer_MEA_dev_network_spike_number: CCTE's Neural Network Formation Assay for Number of Network Spikes, Shafer Lab (AID 2284048);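 note: synchronized bursts across electrodes counted on days 5 7 9 12 and integrated as AUC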;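 for AC50: fit as a loss of signal meaning fewer network spikes than DMSO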
# Outline: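 Number of network spikes (coordinated firing across electrodes) recorded on days 5, 7, 9 and 12 and summarised as area under the curve. Rat cortical cultures on MEA, continuous compound exposure with full medium/treatment exchange at DIV 5 and 9.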
# [10] = CCTE_Shafer_MEA_dev_network_spike_peak: CCTE's Neural Network Formation Assay for Mean Number of Electrodes in Network Spike, Shafer Lab (AID 2284049);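 for AC50: fitted for loss of signal meaning fewer electrodes in network spikes than DMSO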
# Outline: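 Rat cortical primary culture, 1.5 x 10^5 cells/well, 48-well MEA (16 electrodes/well). Dosing day 0 through DIV 12, full media/compound exchange DIV 5, 9. AxIS adaptive spike detection; AUC over days 5/7/9/12; loss-of-signal vs DMSO.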
# [11] = CCTE_Shafer_MEA_dev_spike_duration_mean: CCTE's Neural Network Formation Assay for Mean Spike Duration, Shafer Lab (AID 2284051);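 note: mean network spike duration pooled as area under curve over DIV 5 to 12 recordings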;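 for AC50: potency for a decrease in mean network spike duration versus DMSO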
# Outline: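 Spontaneous activity was recorded on days 5, 7, 9 and 12 from rat cortical cultures grown on microelectrode arrays and dosed continuously from day 0, with media and compound renewed after the DIV 5 and 9 recordings. Network-spike duration was collapsed by area under the curve.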
# [12] = CCTE_Shafer_MEA_dev_network_spike_duration_std: CCTE's Neural Network Formation Assay for Standard Deviation of Network Spike Duration, Shafer Lab (AID 2284052);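 note: hits are decreases in network spike duration SD versus DMSO vehicle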
# Outline: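 Network spike duration variability was collapsed across recordings on days 5, 7, 9 and 12 by trapezoidal area-under-curve and fitted downward against DMSO. Cultures were rat cortical neurons on PEI-coated MEA plates, dosed continuously from plating, refed with compound DIV 5/9.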
# [13] = CCTE_Shafer_MEA_dev_per_network_spike_spike_number_mean: CCTE's Neural Network Formation Assay for Mean Number of Spikes in a Network Spike, Shafer Lab (AID 2284053);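 for AC50: fitted as decrease in spikes per network spike relative to DMSO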
# Outline: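 Mean spike count within each network spike, taken in a 0.05 s window at its peak, was recorded on days 5, 7, 9 and 12 and integrated as trapezoidal area under the curve. Rat cortical cultures on MEA plates received continuous compound from day 0, refreshed at medium changes on DIV 5 and 9.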
# [14] = CCTE_Shafer_MEA_dev_per_network_spike_spike_percent: CCTE's Neural Network Formation Assay for Percent of Spikes in a Network Spike, Shafer Lab (AID 2284054)
# Outline: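 Metric: fraction of spikes falling in a 0.05 s window at network-spike peaks. Recordings were made on days 5, 7, 9 and 12 and collapsed by trapezoidal AUC. Cultures were rat cortical neurons on MEA plates, dosed continuously from plating, re-dosed at media changes.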
# [15] = CCTE_Shafer_MEA_dev_LDH: CCTE's Lactate Dehydrogenase Assay for Cytotoxicity in the Neural Network Formation Assay, Shafer Lab (AID 2284068; active = hit-call score of the fitted dose curve at least 0.9, where 1 is the maximum;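 note: exposure for twelve days from plating with re-dosing on DIV 5 and 9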)
# Outline: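 Primary rat cortical neurons were cultured on PEI-coated MEA plates and exposed from plating through day 12, with compound renewed at medium changes on DIV 5 and 9. LDH activity was read spectrophotometrically; loss of signal versus DMSO indicates reduced viability.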
# [16] = CCTE_Shafer_MEA_acute_AB: CCTE's Alamar Blue Assay for Cytotoxicity in the Neural Acute Assay, Shafer Lab (AID 2284069; active = hit-call score of the fitted dose curve at least 0.9, where 1 is the maximum;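 note: active compounds lower the viability signal compared with DMSO wells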)
# Outline: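 Resazurin reduction (CellTiter Blue, 1:6 in fresh medium) read at ex 544/em 590 nm marks viability loss relative to DMSO. Cells: primary rat cortical neuron networks on microelectrode arrays, treated after baseline recording at 13 or 15 days in vitro.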
# [17] = UKN5_HCS_SBAD2_cell_viability: Viability Assessment in the University of Konstanz (UKN) Leist Lab Neurite Outgrowth Assay in human iPSC-derived immature Dorsal Root Ganglia Neurons (UKN5) (AID 2284056)
# Outline: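 iPSC-derived immature peripheral neurons (SBAD2) seeded on Matrigel with CHIR99021, SU5402 and DAPT, dosed 1 h later for 24 h. Viability from Hoechst H-33342 and calcein-AM live staining, high-content imaging; bidirectional fit versus DMSO.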
# [18] = UKN5_HCS_SBAD2_neurite_outgrowth: University of Konstanz (UKN) Leist Lab Neurite Outgrowth Assay in human iPSC-derived immature Dorsal Root Ganglia Neurons (UKN5) (AID 2284070); details: actives raise or lower the signal
# Outline: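 Cryopreserved SBAD2 peripheral neurons were seeded at 100.000 cells/cm2 in N2-S/KSR medium containing CHIR99021, SU5402 and DAPT, then exposed to compounds for 24 h. Neurite area from calcein-AM high-content imaging was fitted bidirectionally against DMSO.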
# DIO2 (gene 1734) = assay: CCTE_GLTED_hDIO2: CCTE's human Deiodinase 2 (DIO2) Inhibition Assay, Great Lakes Toxicology and Ecology Division (GLTED) Lab (AID 2284050; active = hit-call score of the fitted dose curve at least 0.9, where 1 is the maximum)
# Outline: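 Readout: absorbance from Sandell-Kolthoff detection of free iodide released by human DIO2 during a 3 h incubation with chemical. Cell-free format, n=3; activity fitted relative to DMSO negative control.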
# DIO3 (gene 1735) = assay: CCTE_GLTED_hDIO3: CCTE's human Deiodinase 3 (DIO3) Inhibition Assay, Great Lakes Toxicology and Ecology Division (GLTED) Lab (AID 2284055; active = hit-call score of the fitted dose curve at least 0.9, where 1 is the maximum;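 note: potency is for inhibition seen as loss of released iodide signal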)
# Outline: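 hDIO3 (adenovirus-expressed) + test chemical, 3 h incubation; free iodide quantified by Sandell-Kolthoff reaction, absorbance read-out. DMSO negative control, n=3.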
compound,measurement,setting,value
C=C(C)CN(CC)c1c([N+](=O)[O-])cc(C(F)(F)F)cc1[N+](=O)[O-],outcome,[1],inactive
same,outcome,[2],inactive
same,AC50,[3],16.9 µM (active)
same,AC50,[4],13.3 µM (active)
same,AC50,[5],16.4 µM (active)
same,AC50,[6],22.1 µM (active)
same,AC50,[7],22.2 µM (active)
same,outcome,[8],inactive
same,AC50,[9],23.2 µM (active)
same,AC50,[10],18.1 µM (active)
same,AC50,[11],13.2 µM (active)
same,AC50,[12],13.1 µM (active)
same,AC50,[13],14.1 µM (active)
same,AC50,[14],23.2 µM (active)
same,AC50,[15],14.5 µM (active)
same,outcome,[16],inactive
CCOP(=O)(OCC)Oc1nc(Cl)c(Cl)cc1Cl,AC50,[3],904 nM (active) and 8.09 µM (active)
same,outcome,[3],inactive
same,outcome,[4],inactive
same,AC50,[5],852 nM (active) and 6.59 µM (active)
same,outcome,[6],inactive
same,outcome,[7],inactive
same,outcome,[8],inactive
same,AC50,[9],2.98 µM (active)
same,outcome,[9],inactive
same,AC50,[10],3.32 µM (active) and 9.79 µM (active)
same,outcome,[10],inactive
same,AC50,[11],5.13 µM (active) and 2.98 µM (active)
same,outcome,[11],inactive
same,AC50,[12],2.98 µM (active)
same,outcome,[12],inactive
same,AC50,[13],3.09 µM (active) and 15 µM (active)
same,outcome,[13],inactive
same,AC50,[14],7.07 µM (active)
same,outcome,[14],inactive
same,AC50,[17],18.3 µM (active)
same,AC50,[15],610 nM (active) and 413 nM (active)
same,outcome,[15],inactive
same,outcome,[16],inactive
same,AC50,[18],14.6 µM (active)
Cc1nc(N(C)C)nc(OC(=O)N(C)C)c1C,AC50,DIO2 (gene 1734),44.6 µM (active)
same,AC50,DIO3 (gene 1735),10 µM (active)
CCCC(=NOCC)C1=C(O)CC(CC(C)SCC)CC1=O (stereo not given),outcome,[2],inactive
COP(=O)(OC)O/C(C)=C/C(=O)N(C)C,outcome,[3],inactive
same,outcome,[4],inactive
same,outcome,[6],inactive
same,outcome,[7],inactive
same,outcome,[8],inactive
same,outcome,[9],inactive
same,outcome,[10],inactive
same,outcome,[11],inactive
same,outcome,[12],inactive
same,outcome,[13],inactive
same,outcome,[14],inactive
same,outcome,[15],inactive
